Assay results: PubChem BioAssay (NCI)
Compounds without any hit were thinned out: in the full panel of roughly 79,000, 15% have a hit. Rule as the data show it: active = growth inhibition above about 70%; inactive = the rest.

How the values were obtained:
[1] = NCI Yeast Anticancer Drug Screen. Data for the rad50 strain (AID 155);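 also: 0% = growth of vehicle-only cultures of the same strain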; conditions: S. cerevisiae rad50 strain growth inhibition; at 50.0 µM; hits give high values
Summary of the method: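 Vehicle-treated cultures provide the reference for the growth inhibition reported for compound-exposed, repair-deficient yeast.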

[2] = NCI Yeast Anticancer Drug Screen. Data for the mec2-1 strain (AID 157); conditions: S. cerevisiae mec2-1 strain, at 50.0 µM, hits give high values
Summary of the method: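 Strain: mec2-1 (DNA repair/cell cycle alteration). Compound exposure, then growth measured; inhibition expressed relative to vehicle.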

[3] = NCI Yeast Anticancer Drug Screen. Data for the sgs1 mgt1 strain (AID 161);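 also: 0% = growth of cultures given vehicle only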; conditions: S. cerevisiae sgs1 mgt1 strain, at 50.0 µM, hits give high values
Summary of the method: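 Genetically altered yeast, compound exposure, growth inhibition relative to vehicle.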

[4] = NCI Yeast Anticancer Drug Screen. Data for the cln2 rad14 strain (AID 165);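 also: 0% = growth equal to vehicle treated cultures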; conditions: S. cerevisiae cln2 rad14 strain, at 50.0 µM, hits give high values
Summary of the method: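 Compounds are applied to the cln2 rad14 yeast strain, and growth is then compared with that of vehicle-treated cultures to give inhibition.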

[5] = NCI Yeast Anticancer Drug Screen. Data for the bub3 strain (AID 167); conditions: S. cerevisiae bub3 mutant strain, at 50.0 µM, hits give high values
Summary of the method: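 Mutant yeast screening strain plus compound; vehicle-treated cultures serve as the 0% inhibition reference.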

[6] = NCI Yeast Anticancer Drug Screen. Data for the mlh1 rad18 strain (AID 175); conditions: S. cerevisiae mlh1 rad18 strain growth inhibition; at 50.0 µM; hits give high values
Summary of the method: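 Read-out is yeast growth inhibition, calculated against vehicle-only controls. The compound was applied to a strain engineered with DNA damage repair alterations.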

Measured: growth inhibition

N#CCCN(Cc1ccccc1)CN1C(=O)c2ccccc2C1=O
inactive: [1] 8.75% | [2] 5.5% | [3] 12.1% | [4] 17.9% | [5] 6.4% | [6] -10.3%

CCCSc1ncnc2c1nc(C)n2CO
inactive: [1] -2.15% | [2] -2.55% | [3] -1.35% | [4] -14.1% | [5] 2.3% | [6] 0%

CCOC(=O)c1sc(SC)nc1NC(=O)c1ccc([N+](=O)[O-])cc1
inactive: [1] -13.4% | [2] -8.55% | [3] -53% | [4] -1.3% | [5] -20.5% | [6] -3.85%

CC1C(c2ccccc2)=NN(C)c2ccccc21 (configuration not stated)
inactive: [1] 19.6% | [2] 0.6% | [3] 3.7% | [4] -28.1% | [5] 8.45% | [6] 21.8%

CCOC(=O)C1CCCc2sc(N)c(C#N)c21 (configuration not stated)
inactive: [1] 1.15% | [2] -13.8% | [3] 4.2% | [4] -28.4% | [5] 3.15% | [6] 0.95%

C(/C=C/c1ccccc1)=C1SCCCS1
inactive: [1] 0.55% | [2] -7.6% | [3] -4.7% | [4] -18.9% | [5] -2.15% | [6] -4.6%

CCC1CN2N=Cc3ccccc3C2=N1 (configuration not stated)
inactive: [1] -13.7% | [2] 5.35% | [3] -5% | [4] -43.5% | [5] -22.7% | [6] -15.8%

C/C(=N/Nc1ccc([N+](=O)[O-])cc1[N+](=O)[O-])C(CC(C(=O)NCc1ccccc1)/C(C)=N\Nc1ccc([N+](=O)[O-])cc1[N+](=O)[O-])C(=O)NCc1ccccc1 (configuration not stated)
inactive: [1] 5.25% | [2] -16.5% | [3] -0.1% | [4] -5.05% | [5] 21.1% | [6] 11.8%

N#CCCCCCCO
inactive: [1] 14.6% | [2] -20.6% | [3] 11.4% | [4] 15.4% | [5] 5.35% | [6] 17.5%

Cc1nc(C)c(Cc2ccccc2)o1
inactive: [1] 1.05% | [2] 20.9% | [3] 18.1% | [4] 27.6% | [5] 5.3% | [6] 30.7%

COc1ccc2c(c1OC)OC1CNc3cc(C)c(C)cc3N=C1C2 (configuration not stated)
inactive: [1] 6.1% | [2] 3.35% | [3] 4.05% | [4] -42.2% | [5] 12.8% | [6] 7.35%

O=C(Nc1ccc(S(=O)(=O)NC2CCCCC2)cc1)OC1CCCCCC1
inactive: [1] 2.6% | [2] -1.25% | [3] 7.75% | [4] 4.35% | [5] -1.95% | [6] -0.85%

Cc1cc(=O)n2cn[nH]c2n1
inactive: [1] 24.4% | [2] -11.6% | [3] 24.1% | [4] 5.25% | [5] 9.25% | [6] 25.8%

Cc1nc(N)nc(C)c1N=Nc1ccc(Cl)cc1Cl
inactive: [1] -0.75% | [2] 6.8% | [3] 0.5% | [4] -7.3% | [5] -5.25% | [6] 9.6%

CN(C)Cc1cc(Cl)c(O)c(CN(C)C)c1
inactive: [1] -17.6% | [2] -43.5% | [3] -38.4% | [4] 23.7% | [5] -30.6% | [6] 15.1%

CC1=C(/C=C/C(C)=C\c2cc(C)cc(=O)o2)C(C)(C)CCC1
inactive: [1] 23.1% | [2] -1.5% | [3] 8.7% | [4] -26.6% | [5] 5.75% | [6] 16.9%

Cc1noc2cccc(O)c12
inactive: [1] 0.95% | [2] 12.6% | [3] 15.8% | [4] 10.9% | [5] 1.25% | [6] 34.6%

CCOC(=O)c1ccc(N=NC2Sc3nc4ccccc4n3C2=O)cc1 (configuration not stated)
inactive: [1] -23.6% | [2] -2.4% | [3] -2.65% | [4] -51.4% | [5] 21.8% | [6] -6.3%

Cn1cnc2ncnc(NCc3ccc(Cl)c(Cl)c3)c21
inactive: [1] -1.45% | [2] 18.9% | [3] -7.35% | [4] -21.2% | [5] 4.6% | [6] -25.1%

COC(=O)/C(C#N)=C1\NC(=O)c2ccccc21
inactive: [1] 30.1% | [2] 16.1% | [3] 11.6% | [4] 30.8% | [5] 11.5% | [6] 26%

CCOC(=O)c1cnc(C)nc1Nc1ccccc1
inactive: [1] 5.75% | [2] 11.4% | [3] -0.8% | [4] -21.4% | [5] 0.9% | [6] -23.7%

[N-]=[N+]=CC(=O)C1OC1c1ccc(Br)cc1 (configuration not stated)
inactive: [1] 11.8% | [2] 15.3% | [3] 22.9% | [4] 24.4% | [5] -0.25% | [6] 33.1%

COC(=O)C1(C)CCCC2(C)C1CCC13OC1C1(C(C)C)OC1CC23 (configuration not stated)
inactive: [1] 5.1% | [2] -20.6% | [3] 11.1% | [4] -26.4% | [5] -3% | [6] 8.2%

O=C(OCc1ccccc1CN1CCOCC1)c1cccc(Cl)c1
inactive: [1] 13.8% | [2] -1.55% | [3] 17.3% | [4] -0.05% | [5] -6.25% | [6] 7.35%

O=Cc1ccc(F)cc1[N+](=O)[O-]
inactive: [1] 1.1% | [2] 3.65% | [3] -15.8% | [4] 1.1% | [5] -2.25% | [6] -17.2%

CN(C)NC(=S)Nc1ccccc1
inactive: [1] -5.05% | [2] -0.65% | [3] -11.8% | [4] -36% | [5] -1.7% | [6] -6.15%

CCN(CC)CC1CCCCN1 (configuration not stated)
inactive: [1] -10.1% | [2] -15.7% | [3] 1.95% | [4] 29.6% | [5] 1.4% | [6] 2.55%

O=C(O)c1ccc(N=C=S)cc1O
inactive: [1] -1.95% | [2] -8.75% | [3] -2.1% | [4] -12.8% | [5] 3.8% | [6] -1.8%

CC(=O)c1ccccc1C(C)c1ccc(C)c2ccccc12 (configuration not stated)
inactive: [1] -1.65% | [2] 12.4% | [3] 6.75% | [4] -11.8% | [5] 2.95% | [6] 2.3%

COc1ccc(-n2c(=O)c(N=Nc3ccc(Cl)cc3)c(O)n(-c3ccc(I)cc3)c2=S)cc1
inactive: [1] 49.8% | [2] 5.45% | [3] 33.4% | [4] -3.7% | [5] 0.8% | [6] 22.4%

Cc1cc(C)cc(OCCC(=O)O)c1
inactive: [1] -1.4% | [2] -16.6% | [3] -10.4% | [4] 21.7% | [5] 2.95% | [6] 7.1%

CC(C)CC(NC(=O)CNC(=O)/C=C/c1ccco1)C(N)=O (configuration not stated)
inactive: [1] -16.9% | [2] -29% | [3] -9.2% | [4] -11.2% | [5] -10.1% | [6] -18.5%

CSC1=Nc2ccccc2N(C)c2c1c(-c1ccccc1)nn2C
inactive: [1] 34.8% | [2] 32.1% | [3] 28.8% | [4] 28.6% | [5] 43% | [6] 21.6%

Cc1c(C(C)C(=O)O)c2ccccc2n1C (configuration not stated)
inactive: [1] 39% | [2] 12.9% | [3] 31.9% | [4] 33.1% | [5] 56.8% | [6] 45.1%

CCCCS(=O)(=O)CCC(N)P(=O)(O)O (configuration not stated)
inactive: [1] -26.9% | [2] -77.8% | [3] -43.2% | [4] -33.8% | [5] -6.15% | [6] -36.9%

O=C(c1nc2ccc(Cl)cc2[nH]c1=O)C(O)c1ccco1 (configuration not stated)
inactive: [1] -21.4% | [2] 3.2% | [3] -20.2% | [4] -1.4% | [5] -24.7% | [6] -13.2%

c1ccc(CCCCCCc2ccccc2)cc1
inactive: [1] -33.9% | [2] -22% | [3] -8.5% | [4] -6.55% | [5] -14.6% | [6] 1.3%

Clc1ccc(NC2=NCCN=C(Nc3ccc(Cl)cc3)SS2)cc1
inactive: [1] 23.7% | [2] 14.2% | [3] 39.8% | [4] 17.4% | [5] 37.5% | [6] 20.7%

COc1ccc(CCNC(=S)N/C=C(\C#N)S(=O)(=O)c2ccc(C)cc2)cc1OC
inactive: [1] 6% | [2] -0.6% | [3] 4.55% | [4] 3.45% | [5] -19.8% | [6] -11.6%

Cc1cc(C)c(C2[C@H]3C(=O)N(c4ccc(Cc5ccc(N6C(=O)[C@@H]7ON(c8ccccc8)C(c8c(C)cc(C)cc8C)[C@@H]7C6=O)cc5)cc4)C(=O)[C@H]3ON2c2ccccc2)c(C)c1 (some centres not stated)
inactive: [1] 27.6% | [2] 31.8% | [3] 19.8% | [4] 25.2% | [5] 29.4% | [6] 24.2%

CC(C)(C)C(=O)Oc1ccc(/C=C/C(=O)c2ccc(OC(=O)C(C)(C)C)cc2)cc1
inactive: [1] -5.45% | [2] -20.9% | [3] -28% | [4] -20.9% | [5] -22.9% | [6] -24.4%

Cc1ccc(-c2nnc(NC(=O)Nc3ccc(Cl)cc3)o2)cc1
inactive: [1] 3.15% | [2] -1.45% | [3] 4.3% | [4] -60.6% | [5] -13.5% | [6] 21.8%
